Source: the supplement of paper PMC10037445
Where “and” joins values, the source holds several entries; their conditions need not be identical. Equal entries are not always repeated. In all, about 2,900 compounds were measured (“IRF Lucia reporter activity, fold change vs agonist alone”: median about 0.9, highest 2% from about 2.8 on). Shown is part of a subset that was picked to be rich in the highest values.

Columns and labels:
RAW-Dual [1] = test: IRF Lucia reporter activity, fold change vs agonist alone; cytotoxicity flag (confluency mask): not cytotoxic; higher = enhanced IRF activity
In short: (§1)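 RAW-Dual macrophages (50,000 cells/well in DMEM, 384-well plates) received 50 nL of library stock by pin tool, then a PRR agonist 1 h later, and were kept at 37 °C, 5% CO2. After 20 hours, supernatant was read for IRF by QuantiLuc luminescence and for NF-κB by QuantiBlue absorbance at 620 nm. Reporter activity is fold change over agonist-alone wells. Cytotoxic wells had IncuCyte confluency below 70% of agonist controls in both mask sets.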

RAW-Dual [2] = test: IRF Lucia reporter activity, fold change vs agonist alone; higher = enhanced IRF activity; conditions: agonist: MPLA (TLR4) […]
In short: as §1

RAW-Dual [3] = test: IRF Lucia reporter activity, fold change vs agonist alone; cytotoxicity flag (confluency mask): cytotoxic (confluency <70% of control); higher = enhanced IRF activity
In short: as §1

[4] = agonist: 3'3'-cGAMP (STING) 10 ug/mL
[5] = library stock concentration (final ~1000-fold dilution): 10 mM, cytotoxicity flag (confluency mask): not cytotoxic

**Q.** For `COc1ccc(C2OCC3C(c4ccc(OC)c(OC)c4)OCC23)cc1OC` (stereo not drawn) (library stock concentration (final ~1000-fold dilution): 10 mM), which “IRF Lucia reporter activity” value (RAW-Dual [1]; [4]) is on record?
**A.** The value was 1.35.

**Q.** What about the “IRF Lucia reporter activity” value (RAW-Dual [1]; agonist: LPS (TLR4) 0.1 ug/mL) of the same compound?
**A.** Its value is 0.899.

**Q.** What does the source list for `O=C(C=Cc1ccc(O)cc1)c1ccc(O)cc1O` (library stock concentration (final ~1000-fold dilution): 10 mM)?
**A.** IRF Lucia reporter activity (RAW-Dual [1]; [4]): 0.252; IRF Lucia reporter activity (RAW-Dual [1]; agonist: LPS (TLR4) 0.1 ug/mL): 0.535

**Q.** `COC(=O)C1=C(C)NC(C)=C(C(=O)OC(C)(C)CN(C)CCC(c2ccccc2)c2ccccc2)C1c1cccc([N+](=O)[O-])c1` (stereo not drawn) was tested. Which “IRF Lucia reporter activity” value (RAW-Dual [2]; [5]) did it give?
**A.** Its value is 2.39.

**Q.** `COC(=O)C1=C(C)NC(C)=C(C(=O)OCCN(C)Cc2ccccc2)C1c1cccc([N+](=O)[O-])c1.Cl` (stereo not drawn) was tested. Which “IRF Lucia reporter activity” value (RAW-Dual [2]; [5]) did it give?
**A.** The value was 1.12.

**Q.** With `COC(=O)C1=C(C)NC(C)=C(C(=O)OCCN(C)Cc2ccccc2)C1c1cccc([N+](=O)[O-])c1.Cl` (stereo not drawn) (library stock concentration (final ~1000-fold dilution): 10 mM) as the compound, how does the “IRF Lucia reporter activity” value (RAW-Dual [1]; [4]) read?
**A.** The value was 0.3.

**Q.** And the “IRF Lucia reporter activity” value (RAW-Dual [1]; agonist: LPS (TLR4) 0.1 ug/mL)?
**A.** Its value is 1.4.

**Q.** `COC(=O)C1=C(C)NC(C)=C(C(=O)OC(C)(C)CN(C)CCC(c2ccccc2)c2ccccc2)C1c1cccc([N+](=O)[O-])c1.Cl` (stereo not drawn) (library stock concentration (final ~1000-fold dilution): 10 mM) was tested. Which “IRF Lucia reporter activity” value (RAW-Dual [1]; [4]) did it give?
**A.** Its value is 0.139.

**Q.** And the “IRF Lucia reporter activity” value (RAW-Dual [1]; agonist: LPS (TLR4) 0.1 ug/mL)?
**A.** The value was 3.23.

**Q.** Which results are given for `COC(=O)C1=C(C)NC(C)=C(C(=O)OC(C)(C)CN(C)CCC(c2ccccc2)c2ccccc2)C1c1cccc([N+](=O)[O-])c1` (stereo not drawn) (library stock concentration (final ~1000-fold dilution): 10 mM)?
**A.** IRF Lucia reporter activity (RAW-Dual [1]; [4]): 0.134; IRF Lucia reporter activity (RAW-Dual [1]; agonist: LPS (TLR4) 0.1 ug/mL): 1.96

**Q.** With `COC(=O)C1=C(C)NC(C)=C(C(=O)OC(C)(C)CN(C)CCC(c2ccccc2)c2ccccc2)C1c1cccc([N+](=O)[O-])c1.Cl` (stereo not drawn) as the compound, how does the “IRF Lucia reporter activity” value (RAW-Dual [2]; [5]) read?
**A.** The value was 2.1.

**Q.** What does the source list for `COC(=O)c1ccc(O)c(NC(=O)COc2ccc(C34CC5CC(CC(C5)C3)C4)cc2)c1` (library stock concentration (final ~1000-fold dilution): 10 mM)?
**A.** IRF Lucia reporter activity (RAW-Dual [1]; [4]): 0.925; IRF Lucia reporter activity (RAW-Dual [1]; agonist: LPS (TLR4) 0.1 ug/mL): 1.14

**Q.** How did the “IRF Lucia reporter activity” value (RAW-Dual [1]; [4]) turn out when `CC(C)Cc1ccc([C@@H](C)C(=O)O)cc1` (library stock concentration (final ~1000-fold dilution): 10 mM) was run?
**A.** The value was 0.953.

**Q.** What about the “IRF Lucia reporter activity” value (RAW-Dual [1]; agonist: LPS (TLR4) 0.1 ug/mL) of the same compound?
**A.** The value was 1.08.

**Q.** For `CCC(C)C(=O)OC1CC(C)C=C2C=CC(C)C(CCC3CC(O)CC(=O)O3)C21` (stereo not drawn), which “IRF Lucia reporter activity” value (RAW-Dual [2]; [5]) is on record?
**A.** Its value is 0.744.

**Q.** What does the source list for `CCC(C)C(=O)OC1CC(C)C=C2C=CC(C)C(CCC3CC(O)CC(=O)O3)C21` (stereo not drawn) (library stock concentration (final ~1000-fold dilution): 10 mM)?
**A.** IRF Lucia reporter activity (RAW-Dual [1]; [4]): 0.497; IRF Lucia reporter activity (RAW-Dual [1]; agonist: LPS (TLR4) 0.1 ug/mL): 0.764

**Q.** With `Cc1cc(/C=C/C#N)cc(C)c1Nc1ccnc(Nc2ccc(C#N)cc2)n1` (library stock concentration (final ~1000-fold dilution): 10 mM) as the compound, how does the “IRF Lucia reporter activity” value (RAW-Dual [1]; [4]) read?
**A.** The value was 0.03.

**Q.** And the “IRF Lucia reporter activity” value (RAW-Dual [1]; agonist: LPS (TLR4) 0.1 ug/mL)?
**A.** The value was 0.489.

**Q.** `Cc1cc(C#N)cc(C)c1Oc1nc(Nc2ccc(C#N)cc2)nc(N)c1Br` (library stock concentration (final ~1000-fold dilution): 10 mM) was tested. Which “IRF Lucia reporter activity” value (RAW-Dual [1]; [4]) did it give?
**A.** The value was 1.09.

**Q.** What about the “IRF Lucia reporter activity” value (RAW-Dual [1]; agonist: LPS (TLR4) 0.1 ug/mL) of the same compound?
**A.** The value was 2.87.

**Q.** With `Cc1cc(/C=C/C#N)cc(C)c1Nc1ccnc(Nc2ccc(C#N)cc2)n1` as the compound, how does the “IRF Lucia reporter activity” value (RAW-Dual [2]; [5]) read?
**A.** Its value is 0.64.

**Q.** What does the source list for `Cc1cc(C)c(Nc2ccnc(Nc3ccc(C#N)cc3)n2)c(C)c1` (library stock concentration (final ~1000-fold dilution): 10 mM)?
**A.** IRF Lucia reporter activity (RAW-Dual [3]; [4]): 0.691; IRF Lucia reporter activity (RAW-Dual [3]; agonist: LPS (TLR4) 0.1 ug/mL): 0.81

**Q.** With `Cc1cc(C#N)cc(C)c1Oc1nc(Nc2ccc(C#N)cc2)nc(N)c1Br` as the compound, how does the “IRF Lucia reporter activity” value (RAW-Dual [2]; [5]) read?
**A.** The value was 2.4.

**Q.** For `Cc1cc(C)c(Nc2ccnc(Nc3ccc(C#N)cc3)n2)c(C)c1`, which “IRF Lucia reporter activity” value (RAW-Dual [2]; library stock concentration (final ~1000-fold dilution): 10 mM, cytotoxicity flag (confluency mask): cytotoxic (confluency <70% of control)) is on record?
**A.** Its value is 1.7.

**Q.** For `CC1CNc2c(cccc2S(=O)(=O)NC(CCCNC(=N)N)C(=O)N2CCC(C)CC2C(=O)O)C1` (stereo not drawn), which “IRF Lucia reporter activity” value (RAW-Dual [2]; [5]) is on record?
**A.** The value was 0.948.

**Q.** With `CC1CNc2c(cccc2S(=O)(=O)NC(CCCNC(=N)N)C(=O)N2CCC(C)CC2C(=O)O)C1` (stereo not drawn) (library stock concentration (final ~1000-fold dilution): 10 mM) as the compound, how does the “IRF Lucia reporter activity” value (RAW-Dual [1]; [4]) read?
**A.** The value was 1.01.

**Q.** And the “IRF Lucia reporter activity” value (RAW-Dual [1]; agonist: LPS (TLR4) 0.1 ug/mL)?
**A.** The value was 0.919.

**Q.** How did the “IRF Lucia reporter activity” value (RAW-Dual [2]; [5]) turn out when `O=C(O)c1cc(I)ccc1NC(=O)C(Cc1ccccc1)NCc1ccccc1` (stereo not drawn) was run?
**A.** Its value is 1.05.

**Q.** For `O=C(O)c1cc(I)ccc1NC(=O)C(Cc1ccccc1)NCc1ccccc1` (stereo not drawn) (library stock concentration (final ~1000-fold dilution): 10 mM), which “IRF Lucia reporter activity” value (RAW-Dual [1]; [4]) is on record?
**A.** The value was 1.17.

**Q.** And the “IRF Lucia reporter activity” value (RAW-Dual [1]; agonist: LPS (TLR4) 0.1 ug/mL)?
**A.** The value was 1.41.

**Q.** How did the “IRF Lucia reporter activity” value (RAW-Dual [2]; library stock concentration (final ~1000-fold dilution): 10 mM water, cytotoxicity flag (confluency mask): not cytotoxic) turn out when `Nc1nc2[nH]cc(CCc3ccc(C(=O)NC(CCC(=O)O)C(=O)O)cc3)c2c(=O)[nH]1` (stereo not drawn) was run?
**A.** The value was 1.12.

**Q.** `Nc1nc2[nH]cc(CCc3ccc(C(=O)NC(CCC(=O)O)C(=O)O)cc3)c2c(=O)[nH]1` (stereo not drawn) (library stock concentration (final ~1000-fold dilution): 10 mM water) was tested. Which “IRF Lucia reporter activity” value (RAW-Dual [1]; [4]) did it give?
**A.** Its value is 1.15 and 0.82.

**Q.** And the “IRF Lucia reporter activity” value (RAW-Dual [1]; agonist: LPS (TLR4) 0.1 ug/mL)?
**A.** Its value is 0.998 and 0.771.
